A selection: hits, their analogues and other compounds. The true share with any hit is near 3.2%.
PHOSPHO1 block: inhibitors of human PHOSPHO1 phosphatase; Q8TCT1; recombinant PHOSPHO1, absorbance phosphatase assay; inhibition, % at 13.3 µM; 290,000 compounds, 1.1% hits; in the data active = inhibition above about 60%
Target sequence (Q8TCT1 whole entry, looked up): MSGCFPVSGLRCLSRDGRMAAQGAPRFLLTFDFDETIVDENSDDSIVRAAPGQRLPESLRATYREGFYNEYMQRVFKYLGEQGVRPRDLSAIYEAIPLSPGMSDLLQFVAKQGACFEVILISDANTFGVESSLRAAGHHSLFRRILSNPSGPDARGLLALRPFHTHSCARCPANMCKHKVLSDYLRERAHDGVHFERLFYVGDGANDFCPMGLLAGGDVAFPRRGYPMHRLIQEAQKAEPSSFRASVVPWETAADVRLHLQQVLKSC
ANO1 activ: activates or potentiates the mouse TMEM16A chloride channel; Q8BHY3; HEK293 TMEM16A/YFP-H148Q/I152L, iodide quench fluorescence; active compounds read low; B-score at 10 µM; 340,000 compounds, 0.3% hits;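 active = fluorescence-ratio B-score plate-corrected deviation score at least 3 library SD below zero, with starting fluorescence score within 5 deviations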;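 note: channel opened by trigger with iodide after compound preincubation; score built on the fluorescence ratio of max minus min over baseline; more negative score means more quench and so TMEM16A activation or potentiation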
ANO1 block: blocks the mouse calcium-activated chloride channel TMEM16A; normalized B-score (activity score, 25-100; higher = stronger inhibition) at 10 µM; 310,000 compounds, 1.2% hits; HEK293 TMEM16A/YFP iodide influx fluorescence, ionomycin; AID 588511; Q8BHY3;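 active = ratio plate-corrected score three or more library SD toward inhibition, starting fluorescence score within five deviations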;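 note: score derived from kinetic fluorescence span divided by baseline fluorescence per well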
HDAC3 inhib: human HDAC3 inhibition; recombinant HDAC3, fluorogenic peptide/trypsin coupled, fluorescence; 320,000 compounds, 0.15% hits; AID 2718; inhibition, % at 8.3 µM; in the data active = inhibition above about 26%, passing the limit was not always enough; inconclusive = no clear call, values can overlap the other calls
CHT PAM: human CHT allosteric activation; Q9GZV3; CHT-expressing cells, membrane potential dye, choline EC20; active compounds read high; LV-AA mutant CHT in HEK293 cells; B-score at 10 µM; 310,000 compounds, 0.49% hits;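 active = initial fluorescence not abnormally high and integrated response B-score, plate-corrected, over 3 SD above library mean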
CHT inh: inhibitors of human choline transporter CHT. Q9GZV3. CHT-expressing cells, membrane potential dye, choline response; active compounds read low. B-score at 10 µM. 310,000 compounds, 0.86% hits;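 active = B-score over 3 SD under the library average, and starting fluorescence ratio not unusually high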;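 note: choline stimulus applied at its EC90 after an EC20 pre-addition; B-score computed on integrated fluorescence ratio after choline addition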
CHT block conf: confirmation of human choline transporter CHT inhibitors; CHT-expressing cells, choline membrane potential dye; LV-to-AA substituted CHT, HEK293 cells; CHT activity remaining % of control (active compounds read low), % at 10 µM; 2,400 compounds, 70% hits; shares compounds with CHT inh;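 active = choline transporter activity left, mean of duplicates at 10 µM, below buffer-only control mean minus 3 SD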;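 note: depolarization triggered by choline at its EC90 following an EC20 pre-addition; 0% = hemicholinium-3 full block and 100% = buffer-only control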
HEK293 MPD ctr: activity in parental HEK293 cells lacking CHT; AID 493222; 2,400 compounds, 4% hits; shares compounds with CHT inh; membrane potential ratio readout (active if shifted either direction beyond buffer ±3SD; no single direction) at 10 µM; membrane potential dye, choline response; active = decrease or increase beyond buffer ±3SD;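 note: parental cells lack the transporter so any hit is non-specific; ratio is peak minus trough fluorescence over baseline after EC90 choline challenge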
* hit, by the source's call; i = inactive; u = inconclusive; x = no result shown.

SMILES	PHOSPHO1 block	ANO1 activ	ANO1 block	HDAC3 inhib	CHT PAM	CHT inh	others
CC(C)(C)C(=O)Oc1cccc(Nc2ncnc3ccccc23)c1	x	i	25*	-3.7	i	-5.01*	CHT block conf=61.2%*;HEK293 MPD ctr=i
CCN(CC)C(=O)c1nc[nH]c1C(=O)N1CCN(c2ccccc2)CC1	x	i	x	4.1	x	x
NC(=O)C1CCN(c2nc(-c3ccccc3)nc3c2oc2ccccc23)CC1	0.6	i	x	x	x	x
CCOc1cc2[nH]c(=S)n(C(C)C)c(=O)c2cc1OCC	71.3*	i	i	7.2	i	-8.75*	CHT block conf=51.6%*;HEK293 MPD ctr=i
Cc1ccc(NC(=O)NCCCN2CCCC2=O)cc1	7.1	i	i	1.1	i	i
COCCN1C=C(C(=O)OC)C(c2cc(Br)c(OC)c(OC)c2)C(C(=O)OC)=C1	-16.3	i	i	-80.4	i	i
CN1Cc2sc(N)c(C#N)c2CC1(C)C	25.3	i	i	-1.9	i	-8.96*	CHT block conf=32.9%*;HEK293 MPD ctr=i
O=C(O)c1ccc(N=Cc2c(O)ccc3ccccc23)cc1	9.7	i	i	-7.9	i	i
CCN(CCn1cccn1)C(=O)c1cc(COc2c(F)cccc2F)on1	32.3	i	i	-5.9	i	-5.52*	CHT block conf=i;HEK293 MPD ctr=i
COc1ccc(OC)c(C(=O)CN2CCN(S(=O)(=O)c3ccc(Br)cc3)CC2)c1	13.9	i	i	3.8	i	-6.55*
CCOC(=O)c1c(N)ssc1=S	14.3	i	i	11.1	i	-11.5*	CHT block conf=17.0%*;HEK293 MPD ctr=i
COc1ccc(-c2cc(C(=O)NCCCN3CCCC3=O)c3ccccc3n2)cc1	x	i	i	-19.7	i	i
CC(C)C[C@H](NC(=O)c1nc[nH]c1C(=O)NCc1ccccc1)C(=O)OC(C)(C)C	26.2	i	i	39.8*	i	i
CCOc1ccc(N=C2NC(=O)C(CC(=O)O)S2)cc1 (stereo not drawn)	1.6	i	i	-6.1	i	i
Cc1ccc(Nc2nnc(-c3ccc(N4CCOCC4)c([N+](=O)[O-])c3)c3ccccc23)cc1	-4.9	i	i	6.5	i	-5.39*	CHT block conf=59.0%*;HEK293 MPD ctr=i
Clc1cccc(Nc2nc(-c3ccncc3)cs2)c1	-1.1	i	i	-3.3	i	i
Cc1[nH]n(-c2ccccc2)c(=O)c1S(=O)(=O)c1ccccc1	-8.1	i	i	-8.0	i	i
CN1CCc2c(sc3c2C(=O)NC(c2cccs2)N3)C1 (stereo not drawn)	21.6	i	i	-30.2	i	i
Cc1cccn2c(=O)c(C=O)c(N3CCCCCC3)nc12	-38.4	i	i	2.2	i	-6.4*	CHT block conf=i;HEK293 MPD ctr=i
CCN(CC)C(=O)C(C)OC(=O)COc1ccc(Cl)cc1C (stereo not drawn)	14.1	i	i	-1.4	i	i	CHT block conf=i;HEK293 MPD ctr=i
CC(C)Cn1c(SCC(=O)NCc2ccc(Cl)cc2)nnc1-c1cccc(S(=O)(=O)N2CCOCC2)c1	2.2	i	i	u	i	i
COc1ccccc1Nc1nc(N)nc(CSc2nc(C)cc(C)n2)n1	25.5	i	i	-6.7	i	i
COc1cc(C2SCC(=O)N2c2c(C)n(C)n(-c3ccccc3)c2=O)ccc1O (stereo not drawn)	1.8	i	i	-10.6	i	i
CC(CCc1ccc(O)cc1)NCCC(c1ccccc1)c1ccccc1 (stereo not drawn)	49.1	i	i	-0.9	i	i
O=[N+]([O-])c1cccc(CSc2nnc3ccccn23)c1	5.0	i	i	6.6	i	i	CHT block conf=67.3%*;HEK293 MPD ctr=i
SMILES	PHOSPHO1 block	ANO1 activ	ANO1 block	HDAC3 inhib	CHT PAM	CHT inh	others
COc1ccc(S(=O)(=O)Nc2cc(Sc3ncn[nH]3)c(O)c3ccccc23)cc1	97.5*	x	x	x	x	x
CCC(CC)Nc1ccc(C(CC(N)=O)NC(=O)c2ccccc2)cc1[N+](=O)[O-] (stereo not drawn)	-1.7	i	i	-2.5	i	-5.07*	CHT block conf=41.2%*;HEK293 MPD ctr=i
Cc1ccc(NC(=S)NNC(=O)c2ccccc2O)c(C)c1	-41.6	i	100*	-0.8	i	-8.2*	CHT block conf=i;HEK293 MPD ctr=i
CC(OC(=O)c1snc(C(=O)NC2CCCCC2)c1N)C(=O)NC(C)(C)C (stereo not drawn)	26.5	i	i	-7.9	i	i
CC1CCC(NC(=O)CCS(=O)(=O)c2ccc3c(c2)NC(=O)CO3)CC1 (stereo not drawn)	38.0	i	i	-2.8	i	i
O=C(c1ccc(Cl)s1)N1CCN(C23CC4CC(CC(C4)C2)C3)CC1	32.6	i	i	-2.1	i	i
N#Cc1ccsc1NC(=O)C1CCN(C(=O)c2ccc(F)cc2)CC1	x	i	x	1.3	x	x
O=[N+]([O-])c1ccc(O)c(/C=N/n2cnc3ccccc32)c1	-5.8	i	25*	-2.2	i	-5.01*	CHT block conf=i;HEK293 MPD ctr=i
Cc1ccccc1-n1c(SCc2c(C)noc2C)nnc1-c1cccnc1	53.3	-5.22*	i	1.9	i	i
O=C(NCCCOc1cccc(CN2CCCCC2)c1)c1ccc(Cl)c(Cl)c1	-5.8	i	i	-0.8	i	-10.9*	CHT block conf=22.0%*;HEK293 MPD ctr=2.45*
Nc1nonc1-c1nc2ccccc2n1Cc1ccccc1	41.3	i	i	4.9	i	i
CCN1CCN(C(=O)CCc2nc3ccccc3n2-c2ccccc2)CC1	-13.3	i	i	-1.0	i	-6.08*	CHT block conf=40.0%*;HEK293 MPD ctr=i
CCCCc1nc(NCCO)c(C#N)c2c1CCCC2	34.2	i	i	1.2	i	-5.91*	CHT block conf=i;HEK293 MPD ctr=i
O=S(=O)(Nc1cccc2ncccc12)c1cccc(C(F)(F)F)c1	x	i	x	x	x	x
